Many of the other results were omitted from the sample, so hits are more common in it than they were.
ERK EGF inh: EGF-driven ERK pathway inhibition. HEK293-V1b, EGF-stimulated phospho-ERK AlphaScreen. Potency, µM (series often up to 11.5 µM), for the others: at the highest dose activity change, negative = inhibition, actives largely listed as inhibitors. hit rate 0.41% among 130,000. AID 1454; active = well fitted inhibition curve with a large enough effect;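 also: plate controls were stimulated vehicle wells for no effect and unstimulated vehicle basal for full effect; nearly all actives have a fitted effect of over 55% in size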
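HEK293 cells stably expressing V1b receptor, serum-reduced (1% FBS) overnight, pretreated 30 min with compound, then stimulated 5 min with 25 nM EGF; phospho-ERK detected by AlphaScreen SureFire. AC50 from Hill fits, normalized to DMSO and EGF.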
Starred values were filed as active, the others as inactive; [ ] = remark or other dose. Potency is read from the fitted curve at half-maximal effect.

SMILES | ERK EGF inh
CN(Cc1ccccc1)c1ccc(C(CC(N)=O)NC(=O)Cc2ccc(Br)cc2)cc1[N+](=O)[O-] (stereo not given) | 31.6µM*
NCCCC[C@H]1CN=C(N)N1CCC12CC3CC(CC(C3)C1)C2 | -11.4%[57.5 µM]
CCNc1ccc(C2(O)C(=O)c3ccccc3C2=O)cc1 | 3.8%
O=[N+]([O-])c1ccccc1/C=C/C=N/n1c(-c2ccccc2)n[nH]c1=S | -11.8%
CCCC[C@@H]1C[C@H]1C(NC(=O)c1cccnc1)c1ccc(-c2ccccc2)cc1 (stereo not given in full) | 13.9%
O=C(O)c1ccc(NC2=C(Cl)C(=O)c3ccccc3C2=O)cc1 | 10µM*
N#Cc1nnn(-c2ccc(Cl)cc2)c1N | -1.8%[57.5 µM]
O=C1C=C(Nc2ccccc2)C(=O)c2ccccc21 | 25.1µM*
COc1cccc(N=c2oc3cc(O)ccc3cc2C(=O)NCC2CCCO2)c1 (stereo not given) | 28.2µM*
O=C(NC[C@@H]1CCCCN1)c1cc(OCC(F)(F)F)ccc1OCC(F)(F)F | -6.1%[25.7 µM]
CC[C@]12CCCN3CCc4c(n(c5ccccc45)C(=O)C1)[C@H]32 | -8.3%
CC(=O)Oc1cc(OC(C)=O)c2c(=O)cc(-c3ccc(OC(C)=O)c(OC(C)=O)c3)oc2c1 | 9.2%
C/C(=N\Nc1cc(C)nc(NCc2ccccc2)n1)c1cccc([N+](=O)[O-])c1 | -7.1%[57.5 µM]
CCCN1C(=O)/C(=C2\SC(=S)N(c3c(C)n(C)n(-c4ccccc4)c3=O)C2=O)c2ccccc21 | -7.3%[57.5 µM]
O=C(O)CCCC[C@@H]1SC[C@H]2NC(=O)N[C@@H]12 | 4.5%
CN(C)Cc1ccccc1-c1ccc2ncnc(NCc3ccccc3)c2c1 | 15.8%
C[C@@H](C(=O)NCc1cccc2ccccc12)[C@H]1C[C@]1(C)[C@H](NC(=O)OCc1ccccc1)c1ccccc1 | 1.6%
CC1(C)OCC(CSC2=C(SCC3COC(C)(C)O3)C(=O)c3ncccc3C2=O)O1 (stereo not given) | -6.3%
CN(C)S(=O)(=O)c1cccc2c1C(=O)c1ccccc1C2=O | 1.2%
Cc1ccc(C2=NCN(c3ccc(C(=O)O)cc3)C(=S)N2)cc1 | -20.3%
Cn1c(SCC(=O)NCc2ccc(F)cc2)nc2c([nH]c3ccccc32)c1=O | -3.9%
C=C1C(=O)OC2C[C@@]3(C)CCCC(=C)[C@@H]3CC12 (stereo not given in full) | -17.2%
N#CC(C#N)=C1C=CC=CN1/C(=C\c1ccco1)C(=O)c1ccccc1 | 14.1µM*
Cc1nnc(SCC2=C(C(=O)O)N3C(=O)C(NC(=O)Cn4cnnn4)[C@@H]3SC2)s1 (stereo not given in full) | 7.7%
C[C@@H](CCc1ccc(O)cc1)NCCc1ccc(O)c(O)c1 | -3.2%
SMILES | ERK EGF inh
CCC(CC)Nc1ccc(C(CC(N)=O)NC(=O)Cc2ccc(Br)cc2)cc1[N+](=O)[O-] (stereo not given) | -10.0%[57.5 µM]
COc1cc2[nH]c(=S)nc(NCc3cccs3)c2cc1OC | -9.1%
COc1ccc(N2CCC(CNC(=S)Nc3ccc(C)cc3C)C2)cc1 (stereo not given) | 14.1µM*
CCOC(=O)c1cccc(NC(=O)/C=C/c2ccc([N+](=O)[O-])cc2)c1 | 31.6µM*
CC(C)(C)c1onc(OCP(=O)(O)O)c1CC(N)C(=O)O (stereo not given) | -9.0%
Cn1cc(-c2nc3cnc(Oc4ccccc4)nc3n(CCC#N)c2=O)c2ccccc21 | 5.4%
Cn1c(SCC(=O)c2ccc3c(c2)OCCO3)nnc1C(F)(F)F | -7.1%[57.5 µM]
CNc1ncnc2c1ncn2[C@@H]1O[C@H](CO)[C@H](O)[C@H]1O | 12.1%
O=C1Nc2ccc([N+](=O)[O-])cc2OC1CCN1CCN(Cc2ccc3c(c2)OCO3)CC1 (stereo not given) | -6.3%
O=[N+]([O-])c1cccnc1N/N=C/c1ccccc1O | 5.6%
N#C/C(=C/c1ccco1)C(N)=S | -6.5%[57.5 µM]
COc1ccc(C(=O)Nc2c(-c3cccs3)c(=O)c3ccccc3n2C)cc1 | 5.62µM*
COc1ccc(N2CCC(CNC(=S)Nc3c(C)cc(C)cc3C)C2)cc1 (stereo not given) | 8.91µM*
COC1=C(Nc2ccc(C)cc2)C(=O)c2ccccc2C1=O | 11.2µM*
CC(C)(C)C(=O)O/N=C(\N)COc1cccc(Cl)c1 | 4.0%[57.5 µM]
COc1ccc(N2CCN(C(=O)Nc3ccccc3Cl)CC2)cc1 | -1.4%
COc1cc(/C=N/Nc2ccccc2[N+](=O)[O-])ccc1OC(=O)c1ccccc1F | -0.1%
CC(C)OC(=O)/C(=C/c1ccco1)c1ccccc1 | -6.1%[57.5 µM]
CC(=O)[C@@H]1CC[C@@H]2[C@@H]3C[C@H](C)C4=CC(=O)CC[C@@]4(C)[C@H]3[C@H](O)C[C@]21C | 4.6%[25.7 µM]
COC(=O)[C@@]1(Cc2ccc(OC)cc2)[C@H]2c3cc(C(=O)N4CCCC4)n(Cc4ccc(C)c(F)c4F)c3C[C@H]2CN1C(=O)c1ccccc1 | -0.9%
COc1cccc(NC(=S)N(CCCN2CCOCC2)C(C)c2cc3ccccc3o2)c1 (stereo not given) | 4.8%
COc1ccccc1N1CCN(/N=C/C=C\c2ccccc2[N+](=O)[O-])CC1 | 25.1µM*
NCCC[C@@H](CC(=O)N[C@@H]1CCNC[C@H]1C(=O)N[C@H](CC(=O)N[C@@H](CCC(=O)O)CC(=O)O)Cc1ccccc1)NC(=O)C[C@H](Cc1c[nH]c2ccccc12)NC(=O)[C@@H]1CCCC[C@H]1N | -2.7%
COc1ccccc1CN1CCCC2(CCN(C(=O)c3cccn3C)CC2)C1 | -11.5%
COc1ccccc1CNc1ncnc2cc(Cl)ccc12 | -20.1%
SMILES | ERK EGF inh
CCCCCCCCCCCCC/C=C/[C@@H](O)[C@H](CO)NCCCCCCCC | -13.5%
CCCCCS(=O)(=O)CCCCCCCCCCn1c(-c2ccc(O)cc2)c(C)c2cc(O)ccc21 | 14.1µM*
COC1=C(Nc2ccccc2)C(=O)c2ccccc2C1=O | 14.1µM*
COCCn1c(=O)c(-c2ccccc2)nc2cnc(Oc3ccccc3)nc21 | -13.8%
Cn1c(N)c(C(=O)COC(=O)CNS(=O)(=O)c2cccc(Cl)c2)c(=O)n(C)c1=O | -1.1%
CCCCCCNC(=O)Nc1ccc(S(=O)(=O)Nc2ccc(CCNC[C@H](O)COc3ccc(O)cc3)cc2)cc1 | -9.1%
CC(C)N(CCO)C(=O)CCc1nnc(Cc2cccc(C(F)(F)F)c2)o1 | 10.9%
COc1ccc(/C=N\Nc2ccccc2[N+](=O)[O-])c(C(=O)O)c1OC | -10.8%[57.5 µM]
Nc1nc2c(nc(Sc3ccc(Cl)cc3)n2C2OC(CO)C(O)C2O)c(=O)[nH]1 (stereo not given) | 24.6%
Cc1ccc(-c2csc(NC(=O)c3cc([N+](=O)[O-])ccc3N3CCOCC3)n2)cc1 | -5.2%
Cc1ccc(S(=O)(=O)N2c3ccccc3-c3c(ssc3=S)C2(C)C)cc1 | 12.6µM*
CCc1cc[n+](C2=C([O-])c3ccccc3C(=O)/C2=N\S(=O)(=O)c2cccs2)cc1 | 9.5%
CN(C)Cc1ccccc1-c1cc(N(C)C)ncn1 | 15.2%
Fc1ccc(-c2nc3n(c2-c2ccncc2)CCS3)cc1 | 1.9%
C=C[C@@H]1CN2CC[C@@H]1C[C@@H]2[C@H](O)c1ccnc2ccc(OC)cc12 | 8.8%
COC(=O)C(C(=O)OC)[C@@H](NC(=O)OCc1ccccc1)c1ccccc1 | -12.9%
COc1cccc(OCc2ccc(C(=O)NCC3CCCO3)cc2)c1 (stereo not given) | 3.7%
CN1/C(=C/C=C(C#N)C#N)C=Cc2ccccc21 | -10.5%[57.5 µM]
Cc1[nH]c(N=Nc2ccccc2)nc1N=Nc1ccccc1 | 22.4µM*
Cc1ccc(Nc2ncnc3c2cnn3C)cc1 | -3.1%
O=c1cc(-c2ccc(O)cc2)oc2cc(OC3OC(CO)C(O)C(O)[C@H]3O[C@@H]3OC[C@@](O)(CO)C3O)cc(O)c12 (stereo not given in full) | 25.1%
Cc1cc(C)nc(Sc2ncnc3sc4c(c23)CCC4)n1 | 3.1%
CCN1C(=O)C(CC(=O)Nc2ccc(C)cc2C)Nc2cc(S(=O)(=O)N(C)C)ccc21 (stereo not given) | -4.3%
COc1ccccc1NS(=O)(=O)c1ccc(N/N=C/c2c(C)nn(-c3ccccc3)c2N2CCCC2)c([N+](=O)[O-])c1 | 12.6µM*
CN(C)c1ccc(/C=C2/C(=O)Nc3ccccc32)cc1 | -2.0%

High-throughput results: PubChem, National Center for Advancing Translational Sciences (NCATS)
